From PubChem
USP2a block: qHTS Assay for Inhibitors of Ubiquitin-specific Protease USP2a Using CHOP2 as the Reporter. actives 0.01% (n = 330,000). AID 463254, 2010. Potency, µM (doses to about 38.3 µM), for the others: top-dose activity change, negative = inhibition, hits mostly inhibitors. USP2 core, Ub-CHOP2 coupled fluorogenic reporter, 485/531. Ubiquitin carboxyl-terminal hydrolase 2 (Homo sapiens), O75604;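 also: potency is read from the fitted curve at half-maximal effect; plate controls were DMSO wells for no effect and full inhibition by NEM control for full effect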
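Cell-free coupled assay: 10nM USP2 core preincubated 30min RT with compound in Tris-HCl pH 8.0/CaCl2/CHAPS buffer, then 25nM Ub-CHOP2 and 25nM reporter substrate; fluorescence (Ex 485/Em 531) read after 60min RT, normalized to NEM inhibition, concentration-response curves fitted.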
TSHR antag: Antagonists of the Thyroid Stimulating Hormone Receptor: HTS campaign; activity change, negative = inhibition, % at 11.5 µM; Thyrotropin receptor (Homo sapiens), P16473; actives 0.2% (n = 330,000); TSHR-expressing cells, TSH-stimulated cAMP HTRF, 2 h; hits give low values;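 active = activity change below a set negative limit, meaning inhibition stronger than a set level, cut at about -70% in these data; inconclusive = activity change between two set negative limits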; also: % is scaled to controls: 0 for no effect and ±100 for the full control effect
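Antagonism was scored as loss of TSH-driven cAMP in TSHR cells, stimulated with 4nM TSH (EC80) for 2 hours at 37 deg C and detected by homogeneous HTRF competition immunoassay.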
TRb-SRC2 inh: qHTS for Inhibitors of the Interaction of Thyroid Hormone Receptor and Steroid Receptor Coregulator 2 | Thyroid hormone receptor beta (Homo sapiens), P10828 | TRbeta-SRC2 peptide binding, fluorescence polarization; receptor liganded with 1 µM T3 | Potency, µM (highest dose often 106 µM), for inactives: top-dose activity change, negative = inhibition, usual class: inhibitors | actives 0.065% (n = 280,000) | AID 1469, 2008;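 also: potency is read from the fitted curve at half-maximal effect; plate controls were bound peptide for no effect and peptide without receptor for full effect; nearly all actives have a fitted effect of over 50% in size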
Target sequence (P10828 whole entry, looked up): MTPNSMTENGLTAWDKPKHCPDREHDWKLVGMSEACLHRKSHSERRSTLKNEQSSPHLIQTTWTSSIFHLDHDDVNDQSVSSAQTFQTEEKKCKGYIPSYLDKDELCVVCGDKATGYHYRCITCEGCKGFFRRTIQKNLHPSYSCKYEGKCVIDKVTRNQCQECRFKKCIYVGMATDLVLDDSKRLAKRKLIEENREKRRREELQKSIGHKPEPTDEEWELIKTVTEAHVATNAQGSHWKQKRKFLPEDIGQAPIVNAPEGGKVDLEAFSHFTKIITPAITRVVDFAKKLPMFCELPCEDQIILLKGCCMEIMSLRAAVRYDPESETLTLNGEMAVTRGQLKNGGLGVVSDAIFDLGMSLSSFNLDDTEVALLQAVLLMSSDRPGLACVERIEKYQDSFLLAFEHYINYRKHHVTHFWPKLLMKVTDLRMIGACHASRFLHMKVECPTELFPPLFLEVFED
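Human TRb ligand-binding domain (0.6 uM) is mixed with 20 nM Texas Red SRC2 peptide and 1 uM T3; after compound addition and 5 hr at ambient temperature, polarization is measured and normalized to unbound and bound controls.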
TR SRC2 fluor cs: Total Fluorescence Counterscreen for Inhibitors of the Interaction of Thyroid Hormone Receptor and Steroid Receptor Coregulator 2 | actives 0.29% (n = 280,000) | AID 1479, 2009 | Potency, µM (doses to about 106 µM), without a hit: at the highest dose fluorescence change, negative = quenching | TRb/SRC2 Texas Red total fluorescence interference; active = well fitted curve in either direction with a large enough effect; inconclusive = small, poorly fitted or top-dose-only effect; also: potency is read from the fitted curve at half-maximal effect; % is scaled to controls: 0 for no effect and ±100 for the full control effect
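Human TRb ligand-binding domain at 0.6 uM with 20 nM Texas Red SRC2 peptide in Tris buffer containing 1 uM T3 and 5% DMSO, incubated with compound 5 h at ambient temperature. Total fluorescence (555/632 nm) calculated as parallel + 2 × perpendicular.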
Eya2 inh: qHTS Assay for Inhibitors of the Phosphatase Activity of Eya2 | Protein phosphatase EYA2 (Homo sapiens), O00167 | recombinant Eya2, OMFP fluorescence dephosphorylation (OMFP is methylfluorescein phosphate) | AID 488837, 2010 | Potency, µM (top dose mostly 76.9 µM), for the others: at the top dose activity, negative = inhibition, actives largely listed as inhibitors | actives 0.006% (n = 330,000); also: potency is read from the fitted curve at half-maximal effect; % is scaled to controls: 0 for no effect and ±100 for the full control effect
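Eya2 protein (added as 0.2 uM solution) was preincubated with compound for 10 min at ambient temperature in 50 mM HEPES pH 7.5, 50 mM NaCl, 5 uM MgCl2, 0.05% BSA, 1 mM DTT. OMFP (added at 50 uM) then reacted 10 min; fluorescence read at 485/525 nm.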
CBFb-RUNX1 inh: qHTS Assay for Compounds Blocking the Interaction Between CBF-beta and RUNX1 for the Treatment of Acute Myeloid Leukemia; Runt-related transcription factor 1 (Homo sapiens) + Core-binding factor subunit beta …; AlphaScreen CBFb-His/RUNX1-biotin binding, biochemical; Potency, µM (top dose mostly 59.8 µM), for the others: top-dose activity, negative = inhibition, actives largely listed as inhibitors; 230,000 tested, under 10 active; AID 1477, 2009; also: % of control where 0% means no effect
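Proteins preincubated together for 20 min at RT before compound addition; 15 min later, nickel and streptavidin beads were added and left 90 min prior to AlphaScreen measurement.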
The depositor's hits bear a star; ! = not confirmed by another sample; [ ] = dose if it differs, or a comment. Most compounds without a hit are left out; they make up all but 0.38% or so of the library. Unless noted, calls follow the shape of the dose curve; as a rule, active = well fitted curve in the direction sought with a large enough effect; inconclusive = small, poorly fitted or top-dose-only effect, or another doubt; inactive = no such curve, though single readings can be large; an effect the other way counts as inactive or inconclusive.

Cc1ccccc1-n1c(SC2CCOC2=O)nnc1-c1ccncc1 (stereo not given) was read as USP2a block 1.3%, TSHR antag -10.5, TRb-SRC2 inh -1.8%, TR SRC2 fluor cs -0.6%, Eya2 inh -10.1% and CBFb-RUNX1 inh 0.1%.
Screening COC(=O)c1ccccc1NC(=O)c1nc(-c2ccc(Cl)cc2)n2c1CCCCC2 returned TRb-SRC2 inh -8.8% and TR SRC2 fluor cs 20µM*[quencher].
For Cc1ccc(CNc2ncnc3onc(-c4ccc(F)cc4)c23)cc1 the results were TRb-SRC2 inh -18.6% and TR SRC2 fluor cs 0.0891µM*[quencher].
For COc1ccc(CNC(=O)CCS(=O)(=O)c2cc3c(cc2Cl)NC(=O)CO3)cc1 the results were USP2a block 3.2%, TSHR antag -119.5* and Eya2 inh 6.9%.
For O=C(NCc1cccc(F)c1)C1CCN(C(=O)c2sccc2-n2cccc2)CC1 the results were USP2a block -0.5%, TSHR antag -3.0, TRb-SRC2 inh -5.7%, TR SRC2 fluor cs 25.1µM*![quencher], Eya2 inh 11.8% and CBFb-RUNX1 inh -2.0%.
Screening CC(=O)c1ccc(NC(=O)c2nc(-c3ccc(Cl)cc3)n3c2CCCCC3)cc1 returned TRb-SRC2 inh -2.4% and TR SRC2 fluor cs 1.1%.
Screening CC(=O)NC1C(O)O[C@H](C(=O)O)[C@@H](O)[C@@H]1O (stereo not given in full) returned TRb-SRC2 inh -3.0%, TR SRC2 fluor cs -1.7% and CBFb-RUNX1 inh 5.6%.
Screening CC(C)Oc1ccc(CNC(=O)CCn2c(=O)c3cccn3c3ccc(F)cc32)cc1 returned TRb-SRC2 inh 3.1% and TR SRC2 fluor cs 8.6%.
For Oc1ccc2ccccc2c1SSc1c(O)ccc2ccccc12 the results were TSHR antag 14.9 and Eya2 inh 14.0%.
CCOc1ccc(CCNC(=O)Cn2ncn3c(cc4ccccc43)c2=O)cc1OCC was read as TRb-SRC2 inh 6.3% and TR SRC2 fluor cs 2.8%.
Cc1cccc(-c2noc(CN(C)C(=O)c3ccoc3C)n2)c1 was read as USP2a block 2.2%, TSHR antag -11.5 and Eya2 inh -14.2%.
Screening Cc1cccc2c1NC(=O)C2(c1ccc(O)cc1)c1ccc(O)cc1 returned USP2a block -1.5%, TSHR antag -81.5*, TRb-SRC2 inh -13.0%, TR SRC2 fluor cs -2.2%, Eya2 inh -9.4% and CBFb-RUNX1 inh -8.2%.
Cc1ccc(S(=O)(=O)NC(=O)Nc2ccc(N(C)C)cc2)cc1 was read as USP2a block 1.8%, TSHR antag -75.4* and Eya2 inh 10.3%.
CC1(C)Cc2c(c(-c3ccco3)[nH]c(=O)c2C#N)CS1 was read as USP2a block 3.3%, TSHR antag 0.1, TRb-SRC2 inh 44.7µM*, TR SRC2 fluor cs inconclusive, Eya2 inh 1.0% and CBFb-RUNX1 inh -7.8%.
Screening O=C(O)c1ccc(C(=O)O)c(C(=O)O)c1 returned TRb-SRC2 inh -0.8%[201 µM] and TR SRC2 fluor cs -5.6%[201 µM].
`CN(C)c1ccc(/C=C/c2ccc3c4ccccc4ccc3[n+]2-c2ccccc2)cc1` gave USP2a block -11.3%, TSHR antag -47.9, TRb-SRC2 inh inconclusive, TR SRC2 fluor cs 12.6µM*[fluorescent] and Eya2 inh -7.2%.
`Cc1ccccc1CN1C(=O)c2ccccc2Sc2ccc(C(=O)NC3CCCCC3)cc21` gave TRb-SRC2 inh -0.7% and TR SRC2 fluor cs -1.8%.
Screening CSc1ccc(CCNC(=O)c2ccc(-n3c(C)cc4c3CCC(C)C4)cc2)cc1 (stereo not given) returned TRb-SRC2 inh -10.9% and TR SRC2 fluor cs 22.4µM*[quencher].
For COc1ccc(-c2cc(-c3nc4ccccn4c3NCc3ccccc3)ccc2OC)cc1 the results were USP2a block 3.2%, TSHR antag -96.7* and Eya2 inh 8.4%.
CCc1nn(-c2ccccc2)c2nc(-c3ccccc3OC)c3cc(OC)c(OC)cc3c12 was read as TRb-SRC2 inh -14.0% and TR SRC2 fluor cs 0.141µM*[quencher].
Screening N#CC1=C(N)N2C(=C(C#N)C1c1ccc(Br)cc1)Nc1ccccc12 (stereo not given) returned USP2a block 2.3%, TSHR antag -78.6*, TRb-SRC2 inh -0.9%, TR SRC2 fluor cs -6.0%, Eya2 inh -1.7% and CBFb-RUNX1 inh -1.0%.
CCn1c(C)nc2cc(C(=O)NNC(=O)CCC3CCCCC3)ccc21 was read as USP2a block 2.7%, TSHR antag 49.0, TRb-SRC2 inh inconclusive, TR SRC2 fluor cs 3.55µM*[quencher], Eya2 inh 0.1% and CBFb-RUNX1 inh 0.6%.
For CS(=O)(=O)c1ncc(Cl)c(C(=O)Nc2ccc(OC(F)F)cc2)n1 the results were USP2a block -0.1%, TSHR antag -73.6* and Eya2 inh -10.4%.
`C(=N\Nc1nc(Nc2ccccc2)nc(N2CCOCC2)n1)/c1c[nH]c2ccccc12` gave USP2a block -1.3%, TSHR antag -8.6, TRb-SRC2 inh -6.8%, TR SRC2 fluor cs -9.8%, Eya2 inh 5.7% and CBFb-RUNX1 inh -24.9%.
For N.N.O=C(O)C1(C(=O)O)CCC1.[Pt+2] the results were TSHR antag -29.2 and Eya2 inh 3.1%.
`CC(=O)Nc1nonc1-c1nnc(SCc2cccc(Br)c2)n1C` gave TRb-SRC2 inh -7.4% and TR SRC2 fluor cs 10.9%.
For CCCCCCCCCC(=O)OC the results were TRb-SRC2 inh 2.9%[201 µM] and TR SRC2 fluor cs -0.3%[201 µM].
